Assay outcomes deposited in PubChem BioAssay by Emory University Molecular Libraries Screening Center.
Only a selection was taken, and hits are over-represented in it overall.
Measles inh – inhibitors of measles virus growth in infected cells; infected Vero cells, GFP fluorescence, 64 h; hits give low values; 0.1% of 33,000 active; z-score (no concentration beside the values); in the data active means z-score below about -3
Hits are given with their value; n = inactive.

SMILES | Measles inh
Cc1cccc(C(=O)Nc2sc3c(c2C(=O)Nc2ccccc2Cl)CCCC3)c1 | -4.4
Oc1ccc(Cl)cc1C1CC(c2ccc3c(c2)OCO3)=NC(c2ccc(Cl)cc2)N1 (centres undefined) | n
O=C(Nc1cccc(-c2nc3cc(Cl)ccc3o2)c1)c1ccc(Br)o1 | n
COc1ccc(Nc2ncnc3c2cnn3-c2ccccc2)c(OC)c1 | -3.32
O=C(Nc1ccc(Br)cc1)C1CCCN(S(=O)(=O)c2cccc3nsnc23)C1 (centres undefined) | n
O=C(CCN1C(=O)COc2ccccc21)NCCN1CCc2ccccc2C1 | -6.4
COc1ccc(CNC(=O)c2ccc3c(=O)n(-c4cc(OC)ccc4OC)c(=S)[nH]c3c2)cc1 | n
Cc1ccc(S(=O)(=O)Nc2ccccc2CNc2c(C)cc(C)cc2C)cc1 | n
O=C(Nc1cccc(-c2nc3ccccc3s2)c1)c1cccs1 | n
Cc1cccc(C(=O)Nc2sc3c(c2C(=O)Nc2ccccc2Cl)CCC3)c1 | n
Cc1ccc(SCCNC(=O)CN(c2cc(C(F)(F)F)ccc2Cl)S(C)(=O)=O)cc1 | n
CC(=O)c1ccc(NC(=O)c2ccc(NS(=O)(=O)c3c(C)noc3C)cc2)cc1 | n
COc1ccc(C(=O)Nc2cc(C(=O)Nc3cccc(C(C)=O)c3)ccc2N2CC3CC(C2)c2cccc(=O)n2C3)cc1 (centres undefined) | n
CN(Cc1ccccc1)S(=O)(=O)c1ccc(C(=O)Nc2ccccc2-c2nc3ccccc3[nH]2)cc1 | n
COC(=O)c1c(NC(=O)c2ccc(C)c([N+](=O)[O-])c2)sc2c1CCC2 | n
Cc1nc2nc(SCC(=O)NCCc3ccccc3)nn2c(C)c1Cc1ccccc1Cl | n
N=c1n(CCO)c2ccccc2n1CCN1CCCCC1 | n
Cc1ccc(F)cc1Nc1ccc(C(=O)O)cc1[N+](=O)[O-] | n
Cc1cc(Br)ccc1NC(=O)CCCN1C(=S)NC(C)(C)CC1C (centres undefined) | n
Cc1ccc(CNC(=O)Cc2ccc(-n3c(=S)[nH]c4ccccc4c3=O)cc2)cc1 | n
Cc1cc(C)cc(NC(=O)CSc2nccn2-c2cccc(C)c2C)c1 | n
COCCCNC(=O)c1ccc2c(=O)n(CCOC)c(=O)[nH]c2c1 | n
CC1(C)C(=O)N(Cc2ccccc2)c2ccccc2N1C(=O)c1ccc(Br)cc1 | -4
CC1(C)C(=O)N(Cc2ccc([N+](=O)[O-])cc2)c2ccccc2N1C(=O)c1ccc(Br)cc1 | n
COCCn1c(=O)[nH]c2cc(C(=O)NC3CCN(Cc4ccccc4)CC3)ccc2c1=O | n
SMILES | Measles inh
COc1ccc(NC(=O)C2c3cc(OC)c(OC)cc3C(=O)N(C)C2c2ccccc2F)cc1Cl (centres undefined) | n
c1ccc(-c2cn3c4ccccc4n(CCN4CCCCC4)c3n2)cc1 | -3.1
CCc1ccccc1Nc1ncnc2c1cnn2-c1ccc(OC)cc1 | n
Cc1ccc(C(=O)CC2(O)C(=O)N(Cc3ccccc3)c3ccccc32)cc1 (centres undefined) | n
COc1cc(C(=O)N2CCc3ccccc32)c([N+](=O)[O-])cc1OC | n
COc1cccc(-c2cc(C(=O)Nc3c(C)nn(Cc4ccc(F)cc4)c3C)no2)c1 | n
Cc1cc(C)cc(Nc2ncnc3c2cnn3-c2ccccc2)c1 | n
O=C(COC(=O)c1ccc2c(c1)C(=O)N(c1ccccc1Cl)C2=O)c1cccc([N+](=O)[O-])c1 | n
Cc1ccc2c(c1)N(CCC(=O)NCCc1ccc(Cl)cc1)C(=O)CO2 | n
CCOc1ccc(C(=O)Oc2cccc3cccnc23)cc1Br | -3.48
Cc1ccc2[nH]c3c(cc(N4CCCCC4)c4c(=O)c5ccccc5c(=O)c43)oc2c1 | n
CC1CCCC(C)N1CCNC(=O)CCN1C(=O)COc2ccccc21 (centres undefined) | n
CCCCCCCSc1nnc2nc(C)cc(C)n12 | -3.1
COc1ccc(C(=O)Oc2cccc3cccnc23)cc1OC | n
CCOC(=O)c1cc2c(=O)n3ccccc3nc2n(CC(C)C)c1=NC(=O)c1c(OCC)ccc2ccccc12 | n
COc1ccccc1NC(=O)CSc1nc2ccc(NC(=O)c3ccccc3)cc2s1 | n
CC(=O)N1CCc2cc(Br)cc(S(=O)(=O)CC(=O)NC3CCCc4ccccc43)c21 (centres undefined) | n
CC(C)c1ccc(OCc2nc(-c3ccc(Cl)cc3)no2)cc1 | n
Cc1ccc(NC(=O)C2C(=O)N(Cc3ccccc3)C3(C)CC2c2ccccc2O3)cc1 (centres undefined) | n
COc1ccc(NS(=O)(=O)c2cc(Br)cc3c2N(C(=O)C2CC2)CC3)cc1Cl | n
CCN(CCNS(=O)(=O)c1cc(Br)cc2c1N(C(C)=O)CC2)c1ccccc1 | n
COc1ccc(OC)c(-n2c(=S)[nH]c3cc(C(=O)Nc4ccc5c(c4)CCC5)ccc3c2=O)c1 | n
CC(C)CCNC(=O)CSc1nc2ccsc2c(=O)n1Cc1ccc2c(c1)OCO2 | n
O=C(CCN1C(=O)COc2ccccc21)NCCc1ccc(Cl)cc1 | n
COc1cc(-c2nc(Nc3ccc(C)cc3)c3ccccc3n2)cc(OC)c1OC | n
SMILES | Measles inh
Cc1noc(C)c1S(=O)(=O)Nc1ccc(C(=O)Nc2ccc(C(C)C)cc2)cc1 | -3.69
Cc1ccc2[nH]c3c(=O)n(C)cnc3c2c1 | n
O=C(CCc1nc(-c2ccccc2F)no1)NCc1cccs1 | n
CC(=O)Oc1cccc2cccnc12 | n
Cn1cnnc1SCC(=O)N1N=C(c2cccs2)CC1c1ccc(F)cc1 (centres undefined) | n
CCN(Cc1ccccc1)S(=O)(=O)c1cc(Br)cc2c1N(C(C)=O)CC2 | -5.58
COCCn1c(=O)[nH]c2cc(C(=O)NCCN3CCN(c4ccccc4)CC3)ccc2c1=O | -3.61
Cc1ccc(Nc2cc(C)nc(-c3ccccc3)n2)cc1 | -3.66
Cc1cc([N+](=O)[O-])ccc1N1C(=O)C2C(c3ccc(Cl)cc3)OC3(C(=O)c4ccccc4C3=O)C2C1=O (centres undefined) | n
Cc1ccc(Cn2c(SCC(=O)c3ccc(F)cc3)nc3ccsc3c2=O)cc1 | n
COc1cc(C(=O)NCc2ccccn2)c([N+](=O)[O-])cc1OC | n
CCN(CC)C(=O)c1ccc2c(=O)n(-c3cc(OC)ccc3OC)c(=S)[nH]c2c1 | -5.5
CC1CC(C)CN(S(=O)(=O)N2CCCC(C(=O)NCc3ccc(F)cc3)C2)C1 (centres undefined) | n
COC(=O)c1ccc(CSc2nc(-c3ccco3)nc3c2c(=O)n(C)c(=O)n3C)o1 | n
CCOC(=O)c1c(NC(=O)C2CCCCC2)sc(C(=O)Nc2ccc(C)c(Cl)c2)c1C | n
COc1ccc(Nc2nc(-c3ccc(C)cc3)nc3ccccc23)cc1OC | n
CN(C)CCNC(=O)C1CCCN(S(C)(=O)=O)C1 (centres undefined) | n
Cc1ccc(CNC(=O)CSc2nc3ccsc3c(=O)n2Cc2ccccc2F)cc1 | -3.87
CC1CCC(NC(=O)C2c3ccccc3C(=O)N2CCCN2CCOCC2)CC1 (centres undefined) | -4.9
Cc1cccc(C(=O)Nc2sc3c(c2C(=O)NCc2ccco2)CCCC3)c1 | n
COc1ccc(NC(=O)c2ccc(NS(=O)(=O)c3c(C)noc3C)cc2)cc1OC | n
COc1cc(C(=O)c2ccccc2)c([N+](=O)[O-])cc1OC | -3.04
CCC(C)NC(=O)CN1N=C(c2ccc(OC)cc2)CCC1=O (centres undefined) | n
